Screen size: about 52,000 compounds; about 4,300 (8.3%) were called active. No stated cut-off is given here; in the data, active means survival mostly below about 52% (no sharp cut-off); inactive means mostly above about 56%. The sample as a whole holds a higher share of actives than the screen did.

The assay relates to DeltatarO mutant. The assay is described as follows: growth inhibition of S. aureus wild type versus tarO mutant, primary screen, teichoic acid synthesis inhibitors, RN4220, OD600 (AID 463173). Conditions: OD600, 18 h, active compounds read low, screened at 18.75 µg/mL (by protocol).
In the case of `CCC(C)OC(=O)/C(C#N)=C\c1ccc(-c2ccccc2Cl)o1` (configuration not stated), the survival was 58% (active).
The figure for `COc1ccc(Cl)cc1NC(=O)c1nc(S(C)(=O)=O)ncc1N(Cc1ccc(C)cc1)Cc1ccco1` is 103% (inactive); for `Cc1ccc(-c2c(CN3CCN(c4cc(C)ccc4C)CC3)csc2C)cc1` it is 126% (inactive); for `COC(=O)c1ccccc1NC(=O)c1cc2cc(C)ccc2n1C` it is 99% (inactive).
With `CCOC(=O)COc1ccc(CC)cc1C(=O)c1ccn2nc(-c3ccc(C)cc3)cc2n1`, the survival is 75% (inactive).
The figure for `Cc1nc2nc(SCC(=O)NCCc3ccc(Cl)cc3)nn2c(C)c1Cc1ccccc1` is 46% (active).
On to `CC(C(=O)Nc1ccccc1C(=O)N1CCCC1)n1nnc2ccccc21` (configuration not stated), for which the survival is 77% (inactive).
As to `Cc1nc(-c2ccccc2)sc1CCNC(=O)C(=O)Nc1ccc(F)c(Cl)c1`, the survival is 6% (active).
In the case of `CCN(CC)c1ccc(C(=O)N2CCC(c3c[nH]c4ccccc34)(c3c[nH]c4ccccc34)CC2)cc1`, the survival is 104% (inactive).
The figure for `COc1ccc(OCC(=O)N(Cc2cccs2)c2ccc(OC)cc2)cc1` is 66% (inactive); for `COc1ccc(Cl)cc1NC(=O)c1nn(C)c2c1CS(=O)(=O)c1ccccc1-2` it is 53% (inactive).
Consider `CCc1ccccc1NC(=O)CSc1nccn1C`, for which the survival was 89% (inactive).
The figure for `COc1ccccc1NC(=O)CN1C(=O)CC(c2ccc(C)c(C)c2)=Nc2ccccc21` is 84% (inactive); for `COc1ccccc1CC(=O)Nc1ccc2nc(N3CCC(C)CC3)cc(C)c2c1` it is 61% (inactive).
On to `Cc1nnc(SCC(=O)Nc2ccc(N(C)C)cc2)[nH]c1=O`, for which the survival is 77% (inactive).
The figure for `CC(C)c1ccc(NC(=O)C2CCN(S(=O)(=O)c3cccc4nsnc34)CC2)cc1` is 72% (inactive); for `Cc1ccccc1NC(=O)N1CCCC(c2nc(-c3ccc(F)cc3)no2)C1` (configuration not stated) it is 93% (inactive); for `O=S(=O)(Nc1ccccn1)c1cccs1` it is 83% (inactive).
Turning to `CN(C)c1ccc(C(CNS(=O)(=O)c2ccc(F)cc2)N2CCOCC2)cc1` (configuration not stated), the survival is 92% (inactive).
The figure for `COc1ccc(C2=NS(=O)(=O)N(C)C(C(=O)Nc3ccc(OC(F)(F)F)cc3)=C2)cc1` is 48% (active); for `NC(=O)CN1CCN(Cc2ccc3c(c2)OCO3)CC1` it is 76% (inactive); for `Cc1ccc2nc(-c3ccc(NC(=O)C(F)(F)F)cc3)sc2c1` it is 98% (inactive).
The figure for `O=c1c2ccccc2nc2sc(Nc3cccc(C(F)(F)F)c3)nn12` is 86% (inactive); for `CCCOC(=O)c1c(NC(=O)c2nc3ncccn3n2)sc(C(=O)OCC)c1C` it is 68% (inactive); for `Cn1c(=O)n(C)c2cc(NS(=O)(=O)c3ccc(Br)cc3)c(NCc3ccccc3)cc21` it is 57% (inactive).
The figure for `Cc1ccc(-c2cc(C(=O)NCc3ccccc3Cl)c3ccccc3n2)cc1C` is 68% (inactive); for `CCNC(=O)c1c(C)oc2ncn(C)c(=O)c12` it is 91% (inactive); for `CC(=O)c1cccc(NC(=O)C(Cc2ccccc2)NS(=O)(=O)c2ccc(Br)s2)c1` (configuration not stated) it is 116% (inactive).
`CC(=O)Nc1nonc1-c1nnc(SCc2ccc(Cl)cc2)n1C`: the survival is 42% (active).
In the case of `CS(=O)(=O)N1CCc2cc(C(=O)N3CCN(c4ccccc4F)CC3)ccc21`, the survival is 45% (inactive).
With `CC(C)(C)n1cnc2cc(NCc3ccccc3Cl)ccc21`, the survival is 7% (active).
In the case of `O=C1CC(c2ccc(Br)cc2)c2c(ccc3ccccc23)N1` (configuration not stated), the survival is 32% (active).
Regarding `CC(C)Cn1c(N2CCN(C(=O)Nc3ccc(Cl)cc3)CC2)nc2ccccc21`, the survival is 102% (inactive).
The figure for `CCN1C(=O)c2ccccc2Sc2ccc(NC(=O)Nc3ccc(Br)c(C)c3)cc21` is 71% (inactive); for `Cc1ccc(CNC(=O)CCCCCn2c(=O)c3sccc3n(CC(=O)N3CCCCC3C)c2=O)cc1` (configuration not stated) it is 48% (active).
In the case of `Cc1cc(C)n(-c2nc3ccccc3nc2Nc2cc(C(=O)O)ccc2C)n1`, the survival was 42% (active).
For the molecule `N#CC1=C(N)OC2=C(CCc3ccccc32)C1c1ccccc1` (configuration not stated), the survival is 2% (active).
As to `Cc1c(-c2nsc(NC(=O)c3ccc(Cl)cc3)n2)nnn1-c1ccc(C(C)C)cc1`, the survival was 66% (inactive).
Turning to `COC(=O)c1ccc(NC(=O)CCc2c(C)nc3c(c(C)nn3C(C)(C)C)c2C)cc1`, the survival was 59% (inactive).
In the case of `CC(C)(C)c1ccc(-c2nc(NC(=O)CSc3ncnc4sc5c(c34)CCCC5)ns2)cc1`, the survival was 57% (active).
The figure for `COC(=O)C1CCN(S(=O)(=O)c2cc3c4c(c2)C(C)C(=O)N4CCC3)CC1` (configuration not stated) is 99% (inactive).
On to `Cc1ccccc1CS(=O)(=O)Cc1ccc(C(=O)NCc2ccc(F)cc2)o1`, for which the survival was 47% (active).
The figure for `COc1ccc(CNC(=O)c2ccc(-c3nc(CSc4ccccc4)c(C)o3)cc2)c(OC)c1` is 85% (inactive); for `O=C(c1ccc2c(c1)N(Cc1ccc(Cl)cc1)C(=O)c1ccccc1S2(=O)=O)N1CCCCCC1` it is 64% (inactive).
The figure for `CC(C)c1ccc(NC(=O)C2(C)Cc3ccccc3C(=O)O2)cc1` (configuration not stated) is 106% (inactive); for `O=C(c1ccc2c(Cl)c3c(nc2c1)CCCC3)N1CCN(c2cccc(C(F)(F)F)c2)CC1` it is 64% (inactive).
The figure for `N#C/C(=C\c1ccccc1F)c1nc2ccccc2c(=O)[nH]1` is 66% (inactive).
As for `Cc1nc2ccn(Cc3cccnc3)c(=O)c2cc1C(=O)NCc1ccccc1`, the survival is 72% (inactive).
As to `CCCN(CCC)S(=O)(=O)c1ccc(C(=O)Nc2cccc(-c3nc4ccccc4[nH]3)c2)cc1`, the survival is 99% (inactive).
The figure for `COc1cccc(C(=O)c2sc(Nc3ccc(F)c(Cl)c3)nc2N)c1` is 55% (inactive).
The figure for `O=S(=O)(NCc1ccccc1Cl)c1ccc(-c2cnc(C3CC3)o2)cc1` is 101% (inactive); for `CCS(=O)(=O)c1nc(S(=O)(=O)c2ccc(C)cc2)c(NCC(C)C)s1` it is 95% (inactive); for `Cc1[nH]c2ccccc2c1C1(O)C(=O)N(Cc2ccccc2)c2ccc(Cl)cc21` (configuration not stated) it is 24% (active).
The figure for `CCOc1cc(CNCCSc2nnnn2C)cc(Cl)c1OCc1ccc(Cl)cc1` is 2% (active).
Consider `O=c1[nH]c2cc3c(cc2cc1CN(CCO)C(=S)Nc1cccc(Cl)c1)OCO3`, for which the survival is 69% (inactive).
The figure for `COc1ccc(NC(=O)C2=C(C)Nc3ncnn3C2c2ccc[nH]2)cc1` (configuration not stated) is 94% (inactive); for `CCOC(=O)Cn1cnc2onc(-c3ccc(F)cc3)c2c1=O` it is 141% (inactive); for `CCOc1ccccc1CNC(=O)C1CCN(S(=O)(=O)c2ccc3c(ccn3C)c2)CC1` it is 96% (inactive).
As to `Cc1ccc(NC(=O)CSc2nc3c(c(=O)[nH]2)CN(Cc2ccccc2)CC3)cc1Cl`, the survival is 70% (inactive).
The figure for `CC(C)Cn1c(=O)c2ccccc2n2c(CCC(=O)N3CCN(c4ccccc4F)CC3)nnc12` is 92% (inactive); for `CCOC(=O)c1cc(NC(=O)c2ccc(F)cc2)c(=O)n2c1oc1ccc(Cl)cc12` it is 127% (inactive).
Take `Cc1cc(=O)n(Cc2ccccc2Cl)c2c1c(C)nn2-c1ccccc1`: the survival was 100% (inactive).
As to `O=C(CCS(=O)(=O)c1cccc2nonc12)Nc1ccc(F)cc1F`, the survival is 124% (inactive).
The figure for `O=C(NCc1ccccc1)C1CCCN(c2ncccn2)C1` (configuration not stated) is 88% (inactive); for `COC(=O)c1sccc1S(=O)(=O)N(CC(=O)Nc1cc(C)cc(C)c1)c1ccc(Cl)cc1` it is 88% (inactive).
The figure for `CC(CCO)Nc1nc2c(c(=O)n(C)c(=O)n2C)n1Cc1ccc(Br)cc1` (configuration not stated) is 140% (inactive); for `CC(C)NC(=O)CCSc1ccc(Cl)cc1` it is 93% (inactive).
The figure for `CCOC(=O)c1scc(-c2ccc(C)cc2)c1S(=O)(=O)Nc1cc(OC)ccc1OC` is 92% (inactive).
For the molecule `Cc1oc(-c2cccc(Cl)c2)nc1CS(=O)(=O)CC(=O)NC(C)CCc1ccccc1` (configuration not stated), the survival is 32% (active).
`CC(C(=O)NC1CC1)N1CCC(N2CCCCC2)CC1` (configuration not stated): the survival is 98% (inactive).
The figure for `CCOc1cc(C(=O)Nc2cccc(-c3nc4ccccc4o3)c2)cc(OCC)c1OCC` is 51% (inactive); for `CCOC(=O)C1CCN(C(=O)Cn2nc(CC)n3c(cc4sccc43)c2=O)CC1` it is 134% (inactive); for `O=C(Nc1ccc2nc(SCC(=O)N3CCCC3)sc2c1)c1ccc(Br)cc1` it is 92% (inactive).
The figure for `CCOC(=O)Cc1nnc2c(Nc3cc(C)ccc3C)nc3nonc3n12` is 101% (inactive); for `COc1ccc(NC(=O)Cn2cc(C(=O)c3ccc(C)c(C)c3)c(=O)c3cc(OC)ccc32)cc1` it is 72% (inactive).
The figure for `COc1cccc(CNC(=O)c2cc3c(=O)n(Cc4cccnc4)ccc3nc2C)c1` is 144% (inactive).
Regarding `Cn1nnc2c(NCc3ccc(Cl)cc3)ncnc21`, the survival is 81% (inactive).
Regarding `O=C(NCCc1ccc(Cl)cc1)c1nnc(Cc2ccc(Cl)cc2Cl)o1`, the survival was 96% (inactive).
The figure for `Cc1cccc(-c2nc3cc(NC(=O)c4ccc(OCC(C)C)cc4)ccc3o2)c1` is 113% (inactive).
The figure for `O=C(CNCc1ccco1)Nc1cccc(OC(F)(F)F)c1` is 99% (inactive).
`COc1ccc(Nc2cc(C(=O)NCCCN3CCN(c4ccccc4F)CC3)c3ccccc3n2)c(OC)c1`: the survival was 48% (active).
The figure for `COc1ccc(-c2nc3ccccc3s2)cc1NC(=O)c1cccc([N+](=O)[O-])c1C` is 38% (active); for `Clc1ccc2c(c1)NC(c1ccncc1)=NC(c1cccs1)=N2` it is 76% (inactive); for `O=C(Cn1c(-c2ccccc2)noc1=O)Nc1cccc(Cl)c1Cl` it is 98% (inactive).
In the case of `Cc1cc2ccccc2n1-c1ccc(C(=O)N2CCC(C(=O)NCc3ccc(Cl)cc3)CC2)s1`, the survival is 67% (inactive).
Turning to `Cc1cc(F)ccc1NC(=O)CCS(=O)(=O)c1cccc2nsnc12`, the survival is 59% (inactive).
The figure for `CC(=O)NC1CCN(C(=O)Nc2ccccc2)CC1` is 91% (inactive); for `O=C(COc1ccccc1)Nc1c(Cl)ccc2nsnc12` it is 74% (inactive); for `Cc1cccc(NC(=O)c2cc3c(=O)n(Cc4ccco4)ccc3nc2C)c1` it is 87% (inactive).
`Cc1cccc(CNS(=O)(=O)c2ccc(-c3cnc(C4CC4)o3)cc2)c1`: the survival is 52% (active).
The figure for `CCOC(=O)c1cc(OC(=O)c2ccc(OC)cc2)n(-c2ccccc2)n1` is 59% (active); for `Cc1nc2sc(C(=O)N(C)Cc3ccccc3)c(NC(=O)c3ccccc3)c2c(C)c1Cl` it is 60% (inactive); for `O=c1oc2ccccc2cc1-c1cn2cc(Cc3ccc(Br)cc3)sc2n1` it is 66% (inactive).
The figure for `O=C(/C=C/c1ccccc1)Nc1nc2n(n1)C(c1ccc(Cl)cc1)C=C(c1ccccc1)N2` (configuration not stated) is 38% (active).
In the case of `CCCCN(CCCC)S(=O)(=O)c1ccc(NC(=O)c2c(-c3ccccc3)noc2C)cc1`, the survival was 60% (inactive).
In the case of `COc1ccc(CC(=O)Nc2ccc3nc(Nc4cccc(Cl)c4)cc(C)c3c2)cc1`, the survival was 98% (inactive).
As for `CCCc1nn2c(=O)cc(COC(=O)c3ccccc3NC(=O)c3ccc(OCC)cc3)nc2s1`, the survival is 49% (inactive).

The record behind these values is PubChem BioAssay AID463173 (ICCB-Longwood Screening Facility, Harvard Medical School, 2010).
